NPSR antagonist: antagonists of human neuropeptide S receptor cAMP signaling; Potency, µM (titrated, usually from 38.3 µM), for inactives: at the highest dose activity change, negative = inhibition, most hits filed as inhibitors; Q6W5P4; CHO-NPSR cells, cAMP TR-FRET, antagonist mode; 220,000 tested, 1% active; AID 1461; note: nearly all actives have a fitted effect of over 50% in size
Target sequence (Q6W5P4 whole entry, looked up): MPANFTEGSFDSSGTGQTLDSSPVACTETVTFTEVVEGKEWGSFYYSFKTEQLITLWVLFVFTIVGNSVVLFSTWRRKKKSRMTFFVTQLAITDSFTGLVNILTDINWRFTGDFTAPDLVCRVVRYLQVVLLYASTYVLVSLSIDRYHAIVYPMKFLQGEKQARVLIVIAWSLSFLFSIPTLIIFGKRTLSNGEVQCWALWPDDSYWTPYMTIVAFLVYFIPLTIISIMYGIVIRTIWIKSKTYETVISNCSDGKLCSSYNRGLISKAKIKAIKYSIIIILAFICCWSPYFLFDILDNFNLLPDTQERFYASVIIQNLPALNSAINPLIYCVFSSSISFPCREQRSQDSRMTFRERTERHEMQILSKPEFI
ERK EGF inh: EGF-driven ERK pathway inhibition; HEK293-V1b, EGF-stimulated phospho-ERK AlphaScreen; Potency, µM (series often up to 11.5 µM), inactives show top-dose activity change, negative = inhibition, usual class: inhibitors; 130,000 tested, 0.41% active; AID 1454;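 note: plate controls were stimulated vehicle wells for no effect and unstimulated vehicle basal for full effect; nearly all actives have a fitted effect of over 55% in size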
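Phospho-ERK1/2 measured by AlphaScreen (SureFire) after 5 min 25 nM EGF stimulation of V1b-expressing HEK293 cells preincubated 30 min at 37C with titrated compounds; data scaled to DMSO and EGF controls, Hill-fitted AC50.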
IMPase Li inh: membrane-permeable IMPase blocker, potentiated with lithium | CHO-M1 cells, IP1 TR-FRET (IP-One), carbachol + lithium | Potency, µM (highest dose often 59.4 µM), for inactives: at the top dose activity, negative = IMPase inhibition, hits mostly inhibitors | 210,000 tested, 0.35% active | AID 1457;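 note: IP1 builds up when IMPase is blocked and the TR-FRET signal falls; plate controls were basal vehicle for no effect and high inhibitor control for full effect; nearly all actives have a fitted effect of over 50% in size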
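IP1 accumulation measured by competitive TR-FRET in lysed CHO-M1 cells after 30 min compound exposure at 37C, with a small lithium addition to potentiate weak responses. Hill-equation AC50 from ratio and donor-channel data.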
The depositor's hits bear a star; ! = not confirmed by another sample; [ ] = dose if it differs, or a comment. This is one part of a sample in which hits are shown more often than they occur. Calls come from the whole dose curve; as a rule, active = well fitted curve in the direction sought with a large enough effect; inconclusive = small, poorly fitted or top-dose-only effect, or another doubt; inactive = no such curve, though single readings can be large; an effect the other way counts as inactive or inconclusive. Unless noted, % is set by controls: 0 for no effect and ±100 for the full control effect; potency is the fitted concentration of half-maximal effect.

For CCc1ccc2nc3c(c(C(=O)O)c2c1)CCC3 the results were NPSR antagonist -7%[46.1 µM] and IMPase Li inh 6%[38.3 µM].
COc1cccc(N=c2oc3cc(O)ccc3cc2C(=O)NCC2CCCO2)c1 (stereo not drawn) was read as NPSR antagonist -37%, ERK EGF inh 28µM* and IMPase Li inh 21%.
COc1ncc2nc(C)c(=O)n(CCc3ccccc3)c2n1 was read as IMPase Li inh 6%.
`CN1CCN(CCCNC(=O)c2cc3c(-c4ccc(Cl)cc4)nn(C)c3s2)CC1` gave NPSR antagonist 10µM* and IMPase Li inh 12%[38.3 µM].
Screening Nc1ccc2nc(-c3ccc(Cl)cc3)[nH]c2c1 returned NPSR antagonist 2%[46.1 µM] and IMPase Li inh 10µM*.
For O=C(NCCC1=CCCCC1)c1ccc(=O)oc1 the results were NPSR antagonist -6%[46.1 µM] and IMPase Li inh -6%[38.3 µM].
CN(C)Cc1ccccc1-c1cncnc1NCc1cccs1 was read as ERK EGF inh 27% and IMPase Li inh 22%.
`Cc1nnc(SCc2nc3scc(-c4ccccc4)c3c(=O)[nH]2)s1` gave NPSR antagonist 9% and ERK EGF inh -5%[57.5 µM].
Screening COc1ccc(OCC(=O)NC(=S)Nc2ccc3c4c(cccc24)CC3)cc1 returned NPSR antagonist -57%, ERK EGF inh -10% and IMPase Li inh 7.1µM*.
For COc1ccccc1/C=C/C=C1\Oc2c(ccc(O)c2CN2CCN(CCO)CC2)C1=O the results were NPSR antagonist -41%, ERK EGF inh 0% and IMPase Li inh 0%.
`CCc1cc2cc(C)c(C)cc2nc1SCC(=O)Nc1cc(C)on1` gave NPSR antagonist -53%, ERK EGF inh -14% and IMPase Li inh inconclusive.
COc1cccc2[nH]c3c(N4CCC(C)CC4)ncnc3c12 was read as NPSR antagonist -7%[46.1 µM] and IMPase Li inh 26%[38.3 µM].
CCN1/C(=C/c2cc[n+](CCCS(=O)(=O)[O-])c3ccccc23)Sc2ccccc21 was read as NPSR antagonist -55%, ERK EGF inh -5% and IMPase Li inh 45%.
For S=c1[nH]ncn2c1cc1oc3ccccc3c12 the results were NPSR antagonist 10µM*, ERK EGF inh -5% and IMPase Li inh 1.1µM*.
`OCC1=CC[N+]2(Cc3ccccc3)CCC(O)[C@@H]12` (stereo partly drawn) gave ERK EGF inh -2% and IMPase Li inh -3%.
`CCCCCCCCCCCCC/C=C/[C@@H](O)[C@@H](N)COP(=O)(O)O` gave ERK EGF inh -15% and IMPase Li inh 24%.
CCc1ccc(Nc2c([N+](=O)[O-])c(=O)oc3ccccc23)cc1 was read as NPSR antagonist 8% and ERK EGF inh 18µM*.
COc1cccc2c1C(=O)c1c(O)c3c(c(O)c1C2=O)C[C@@](O)(C(C)=O)C[C@@H]3O[C@H]1C[C@H](N)[C@H](O)[C@H](C)O1 was read as NPSR antagonist inconclusive, ERK EGF inh 25µM*! and IMPase Li inh 33%.
`COc1ccccc1-c1csc(NC(=O)c2ccc(N3C(=O)CCC3=O)cc2)n1` gave NPSR antagonist 3%, ERK EGF inh 28µM* and IMPase Li inh 3%.
For CCC(=O)NC1Cc2ccccc2C(c2ccccc2)C1 (stereo not drawn) the results were IMPase Li inh 4%.
For COc1ccc(-n2c(=O)c3ccccc3n(CC(=O)c3ccccc3)c2=O)cc1OC the results were NPSR antagonist 0%, ERK EGF inh inconclusive and IMPase Li inh -10%.
For COC(=O)c1cccc(NC(=O)/C=C/c2ccc([N+](=O)[O-])cc2)c1 the results were NPSR antagonist -5%, ERK EGF inh inconclusive and IMPase Li inh 2%.
N#Cc1c(-c2ccccc2)nc(SCC(=O)Nc2ccccc2)[nH]c1=O was read as NPSR antagonist -32%, ERK EGF inh -6% and IMPase Li inh inconclusive.
Nc1ccccc1-c1n[nH]c(=S)s1 was read as NPSR antagonist inconclusive, ERK EGF inh -3% and IMPase Li inh 13µM*.
CCOc1ccc(/C=C/[N+](=O)[O-])c2ccccc12 was read as NPSR antagonist 10µM* and IMPase Li inh 19%[38.3 µM].
For CCC(=O)Nc1ccc(-c2csc(C)n2)cc1 the results were NPSR antagonist 7%, ERK EGF inh 2% and IMPase Li inh 4%.
For COc1ccc(C(=O)Nc2cc(C(=O)c3ccccc3)c(C)oc2=O)cc1 the results were NPSR antagonist inconclusive and IMPase Li inh -2%[38.3 µM].

Compound activity deposited in PubChem by National Center for Advancing Translational Sciences (NCATS).
